Reference: PubChem BioAssay (NCI)
About 79,000 compounds went through this panel and 15% of them were active in at least one assay; those are over-represented in the sample as a whole. The source made the active and inactive calls. Cut-off read from the data, not from the text of the source: active = growth inhibition above about 70%; inactive = the rest.

Experiments:
[1] = NCI Yeast Anticancer Drug Screen. Data for the wt1 strain (AID 149);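 note: 0% = growth of vehicle-treated wt1 cultures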; conditions: S. cerevisiae wt1 strain (SPY 50644) growth inhibition, hits give high values
Method in brief: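 The wt1 strain was treated with compounds, and growth was compared with vehicle-treated cultures to give inhibition.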

[2] = NCI Yeast Anticancer Drug Screen. Data for the rad50EPP+ strain (AID 151);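 note: 0% = growth of vehicle-treated control cultures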; conditions: S. cerevisiae rad50 mutant strain, hits give high values
Method in brief: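 One strain with a rad50 alteration (rad50EPP+) was compound-treated, its growth then compared to that of vehicle controls.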

[3] = NCI Yeast Anticancer Drug Screen. Data for the mgt1 strain (AID 153); conditions: S. cerevisiae mgt1 mutant growth inhibition, hits give high values
Method in brief: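 After exposure of the mgt1 yeast mutant to compound, growth was measured and reported as inhibition compared with vehicle controls.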

[4] = NCI Yeast Anticancer Drug Screen. Data for the rad50 strain (AID 155);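 note: 0% = growth of vehicle-only cultures of the same strain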; conditions: S. cerevisiae rad50 strain growth inhibition, hits give high values
Method in brief: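 Cells are treated with compound, grown, and their growth is then scored against vehicle-only cultures of the same repair-deficient yeast strain.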

[5] = NCI Yeast Anticancer Drug Screen. Data for the mec2-1 strain (AID 157); conditions: S. cerevisiae mec2-1 strain, hits give high values
Method in brief: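 Test agents were screened against the mec2-1 yeast strain, with defined DNA repair or cell cycle alteration. Growth was scored as inhibition against vehicle-only controls.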

[6] = NCI Yeast Anticancer Drug Screen. Data for the rad14 strain (AID 159);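 note: 0% = growth of vehicle-treated control cultures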; conditions: S. cerevisiae rad14 strain growth inhibition, hits give high values
Method in brief: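 Readout: yeast growth inhibition, referenced to vehicle-only cultures. Strain bears a defined alteration in DNA damage repair.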

[7] = NCI Yeast Anticancer Drug Screen. Data for the sgs1 mgt1 strain (AID 161);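 note: 0% = growth of cultures given vehicle only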; conditions: S. cerevisiae sgs1 mgt1 strain, hits give high values
Method in brief: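 Test agents were incubated with a DNA-repair-mutant yeast strain. Growth was then read and compared against vehicle-treated controls.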

[8] = NCI Yeast Anticancer Drug Screen. Data for the CLN2oe strain (AID 163);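 note: 0% = growth of vehicle-only control cultures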; conditions: S. cerevisiae CLN2oe strain, hits give high values
Method in brief: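 Here, growth inhibition in a cell-cycle-altered yeast strain after compound exposure was quantified against vehicle control growth.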

[9] = NCI Yeast Anticancer Drug Screen. Data for the cln2 rad14 strain (AID 165);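 note: 0% = growth equal to vehicle treated cultures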; conditions: S. cerevisiae cln2 rad14 strain, hits give high values
Method in brief: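 Growth of compound-exposed yeast (cln2 rad14 genotype) measured and expressed as inhibition relative to vehicle.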

[10] = NCI Yeast Anticancer Drug Screen. Data for the bub3 strain (AID 167); conditions: S. cerevisiae bub3 mutant strain, hits give high values
Method in brief: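 Part of a panel of yeast mutants defective in DNA damage repair or cell cycle regulation. Each strain is grown with compound, and inhibition is calculated relative to solvent-treated cultures.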

[11] = NCI Yeast Anticancer Drug Screen. Data for the wt2 strain (AID 169);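 note: 0% = growth of vehicle-treated yeast cultures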; conditions: S. cerevisiae wt2 strain growth inhibition, hits give high values
Method in brief: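 Genetically defined yeast strains from a DNA-repair/cell-cycle panel were used. Compound-exposed yeast growth was measured, and the inhibition was calculated relative to vehicle treatment.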

[12] = NCI Yeast Anticancer Drug Screen. Data for the mlh1 strain (AID 171);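 note: 0% = growth of vehicle-treated control cultures of the same strain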; conditions: S. cerevisiae mlh1 strain growth inhibition, hits give high values
Method in brief: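 Here the genetically defined yeast mutant is grown with each compound, and the extent to which its growth falls below that of vehicle-exposed cells is reported.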

[13] = NCI Yeast Anticancer Drug Screen. Data for the sgs1 strain (AID 173);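 note: 0% = growth of vehicle-only control cultures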; conditions: S. cerevisiae sgs1 mutant, hits give high values
Method in brief: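 Relative growth inhibition, referenced to vehicle, was determined in a yeast strain with a defined alteration affecting DNA damage repair or cell cycle control after compound exposure.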

[14] = NCI Yeast Anticancer Drug Screen. Data for the mlh1 rad18 strain (AID 175); conditions: S. cerevisiae mlh1 rad18 strain growth inhibition, hits give high values
Method in brief: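 In this whole-cell yeast screen, a strain with altered DNA damage repair is challenged with compound, and its growth is measured against matched vehicle-treated controls.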

[15] = NCI Yeast Anticancer Drug Screen. Data for the rad18 strain (AID 177); conditions: S. cerevisiae rad18 mutant growth inhibition, hits give high values
Method in brief: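 Screen uses a yeast strain with a defined lesion in DNA damage repair; compound effect is read as loss of growth compared to untreated vehicle cultures.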

[16] = at 5.0 µM (retest, dose inferred, filed as 0.5)
[17] = at 50.0 µM (retest, dose inferred, filed as 5.0)

Measured: growth inhibition

O=C(COc1ccc(Cl)cc1Cl)NO
active: [2]; at 100.0 µM 79% | [4]; at 50.0 µM 96.5% | [4]; at 100.0 µM 77% | [5]; at 50.0 µM 98.4% | [5]; at 100.0 µM 98% | [6]; at 100.0 µM 98% | [10]; at 50.0 µM 88% | [10]; at 100.0 µM 74% | [13]; at 100.0 µM 98%
inactive: [1]; at 1.2 µM -6% | [1]; at 3.7 µM -7% | [1]; at 11.0 µM -10% | [1]; at 33.0 µM -1% | [1]; at 100.0 µM 66% | [2]; at 1.2 µM -5% | [2]; at 3.7 µM 0% | [2]; at 11.0 µM 12% | [2]; at 33.0 µM 35% | [3]; at 1.2 µM -5% | [3]; at 3.7 µM -5% | [3]; at 11.0 µM -5% | [3]; at 33.0 µM 4% | [3]; at 100.0 µM 58% | [4]; at 1.2 µM -4% | [4]; at 3.7 µM -4% | [4]; [16] -138% | [4]; at 11.0 µM 10% | [4]; at 33.0 µM 50% | [4]; [17] 46% | [5]; at 1.2 µM 1% | [5]; at 3.7 µM -1% | [5]; [16] -46% | [5]; at 11.0 µM 11% | [5]; at 33.0 µM 43% | [5]; [17] -14% | [6]; at 1.2 µM -1% | [6]; at 3.7 µM 3% | [6]; at 11.0 µM 7% | [6]; at 33.0 µM 46% | [7]; [16] -58% | [7]; [17] 15% | [7]; at 50.0 µM 59.1% | [8]; at 1.2 µM -3% | [8]; at 3.7 µM -2% | [8]; at 11.0 µM 1% | [8]; at 33.0 µM 14% | [8]; at 100.0 µM 63% | [9]; [16] -60% | [9]; [17] -22% | [9]; at 50.0 µM 30.5% | [10]; at 1.2 µM -9% | [10]; at 3.7 µM -9% | [10]; [16] -67% | [10]; at 11.0 µM 2% | [10]; at 33.0 µM 24% | [10]; [17] 10% | [11]; at 1.2 µM -3% | [11]; at 3.7 µM -2% | [11]; at 11.0 µM -4% | [11]; at 33.0 µM -1% | [11]; at 100.0 µM 50% | [12]; at 1.2 µM 5% | [12]; at 3.7 µM -9% | [12]; at 11.0 µM -2% | [12]; at 33.0 µM 9% | [12]; at 100.0 µM 65% | [13]; at 1.2 µM -3% | [13]; at 3.7 µM 1% | [13]; at 11.0 µM 3% | [13]; at 33.0 µM 48% | [14]; [16] -118% | [14]; [17] -32% | [14]; at 50.0 µM 67.1% | [15]; at 1.2 µM -3% | [15]; at 3.7 µM 4% | [15]; at 11.0 µM 9% | [15]; at 33.0 µM 19% | [15]; at 100.0 µM 66%
